# High-throughput results deposited in PubChem BioAssay by several laboratories.
# This is a sample that favours compounds with a hit; in the whole collection about 11% have one here.
# Autophagy mod: autophagy modulators in MEF cells, primary screen, imaging, high-content, MEF GFP-LC3 | MEF GFP-LC3 puncta imaging; test concentration mostly 10 µM | calls only at 10 µM (by protocol) | hit rate 0.98% among 190,000;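 active = percentage of spot-positive cells more than 3 SD above its plate mean, without a fluorescence outlier flag or 80% toxicity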;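 note: spot-positive cell cutoff set from DMSO-treated cells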
# Insulin prom up: insulin promoter activators in MIN6 cells, imaging, high-content screening, mouse beta cells; z-score at 5 µM; AID 1625, 2009; hit rate 0.3% among 190,000; MIN6 insulin promoter-GFP reporter; stronger effect = higher value;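 active = z-score above 3 at 5 µM with at least 500 cells counted in the well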
# INS promoter inh: inhibitors of insulin promoter-driven GFP, primary screen, imaging, TRM-6 cells (human fetal islet line), eGFP reporter, cell count; reporter expression induced with tamoxifen; inhibition, % at 2 µM; hit rate 0.9% among 130,000; AID 1273, 2008;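 active = inhibition above the mean plus 3 SD, with well images judged a real hit on visual review, cut at about 60% in these data, passing the limit was not always enough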
# WT yeast gro inh: growth inhibition of WT strain, primary screen, mitochondrial fusion inhibitor project, WT and mutant strains, chemical genetic. mitochondrial fusion phenotypic screen. inhibition, % at 10 µM. hit rate 2.1% among 190,000. AID 1362, 2008; in the data active = inhibition above about 58%; tested in S. cerevisiae
# L major viab: Leishmania major promastigote growth inhibition, primary screen; Leishmania major promastigotes, resazurin fluorescence viability; inhibition, % at 10 µM; hit rate 9% among 200,000; in the data active = inhibition above about 50%;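 note: promastigotes grown with compound for 44 hours at 28 °C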
# An asterisk follows results filed as active; i = inactive; ? = inconclusive; · = not tested or not shown; + = active, no number.
SMILES,Autophagy mod,Insulin prom up,INS promoter inh,WT yeast gro inh,L major viab
CCC(C)c1ccc(NC(=S)Nc2ccc(OC)c(OC)c2)cc1 (stereo not given),i,0.31,·,72*,1
COc1cccc(C(=O)Nc2nc3ccccc3[nH]2)c1,i,·,17,21,29
CCN(CC)S(=O)(=O)c1ccc(/C=C/C(=O)Nc2ccc(F)c(F)c2F)cc1,i,?,12,-24,89*
CCOc1cc(CNCCc2ccc(S(N)(=O)=O)cc2)cc(Cl)c1OCc1ccccc1,i,?,·,12,101*
CCOc1ccc(-n2c(SCC(=O)NC(C)CC)nc3n[nH]c(C)c3c2=N)cc1 (stereo not given),i,3*,·,0,-2
Cc1ccc(-n2cc(CN3CCN(Cc4nccn4C)CC3)c(-c3cccc(C)c3)n2)cc1,i,-0.59,·,66*,44
CC(Sc1nncs1)C(=O)Nc1ccc(Cl)cn1 (stereo not given),i,-0.63,·,-12,-10
O=C1OC(N2CCN(C/C=C/c3ccccc3)CC2)c2ccccc21 (stereo not given),i,-0.15,83*,1,56*
CCN1CCCC1CN(Cc1cc2ccc(C)cc2[nH]c1=O)C(=S)Nc1cccc(OC)c1 (stereo not given),i,-0.06,18,-3,11
c1ccc(-c2cn3c(n2)-c2ccccc2C3)cc1,i,1.7,·,42,8
CC(C)OP(=O)(OC(C)C)C(C)NC(=O)Cc1ccccc1 (stereo not given),i,-1.2,82*,-32,-7
Cc1ccc(S(=O)(=O)N2CCC(C(=O)NCc3ccccc3Cl)CC2)cc1,i,·,-91,17,73*
O=C1CC(/C=C/c2ccc(Cl)cc2)=Nc2ccccc2N1,i,-1.2,·,-11,81*
CN1CCN(CCC(=O)N/N=C/c2cc([N+](=O)[O-])ccc2O)CC1,i,0.4,-4,7,100*
Cc1ccccc1CSCc1nc2ccccc2[nH]1,i,-0.88,·,56,9
Cc1[nH]c(=O)[nH]c(=O)c1S(=O)(=O)N1CCCC1,i,0.24,0,7,-9
COc1ccc(/C=C2\CCCC3C2=NN(C(=O)CSc2ncn[nH]2)C3c2ccc(OC)cc2)cc1 (stereo not given),i,-1.4,-72,36,91*
CN(C)c1ccc(NS(=O)(=O)c2ccc(Cl)cc2)cc1,i,0.72,20,-2,1
O=C(NC1CCN(Cc2ccccc2)CC1)c1ccc(S(=O)(=O)NCc2ccco2)cc1,+,-0.54,-28,-13,78*
O=C(CNc1ccc(F)cc1)c1ccccc1,i,0.4,-35,2,83*
Cc1ccc2c(c1)-c1c(ssc1=S)C(C)(C)N2C(=O)CSC1=NCCS1,i,-1.7,0,32,87*
CC1CCCCC1NC(=O)CCCn1c(=S)[nH]c2ccccc2c1=O (stereo not given),i,-0.24,-7,-13,4
O=C(Nc1nc(-c2ccccn2)cs1)c1ccc2c(c1)OCCO2,i,-1.4,·,69*,99*
CC1CCN(C(c2ccc(N(C)C)cc2)c2nnnn2Cc2ccc(F)cc2)CC1 (stereo not given),i,0.91,40,9,-1
COc1cccc(N=Nc2c(N)[nH][nH]c2=O)c1,i,0.38,-50,-1,-9
SMILES,Autophagy mod,Insulin prom up,INS promoter inh,WT yeast gro inh,L major viab
COc1ccc(CCN(Cc2cccs2)S(=O)(=O)c2ccc(S(=O)(=O)N3CCCCCC3)cc2)cc1OC,i,-0.48,·,3,-2
COc1ccc(OCC(=O)Nc2cc(-c3nn(C)c(=O)c4ccccc34)ccc2OC)cc1,i,0.97,23,-18,8
O=C(NCc1ccc(Cl)cc1)c1n[nH]c([N+](=O)[O-])c1Cl,i,1.3,·,-9,-4
O=C(Nc1ccc(F)cc1)c1sc2cc(C(F)(F)F)cnc2c1-c1cccs1,i,-0.34,48,11,56*
CSc1ccccc1C(=O)C1CCCN(S(=O)(=O)N(C)C)C1 (stereo not given),i,-0.32,·,6,89*
COC(=O)c1ccc(NC(=O)CN2CCN(c3ccc(Cl)cc3)CC2)cc1,+,1.7,·,-10,-4
O=C(CSc1nc2ccccc2c(=O)n1-c1ccc(F)c(Cl)c1)Nc1cccc(S(=O)(=O)N2CCOCC2)c1,i,-0.25,0,7,41
COc1ccc(OC)c(-c2cnc(OC(C)(C)C)nc2OC(C)(C)C)c1,i,·,18,51,16
CCOC(=O)c1nn(-c2ccc(C)cc2)cc1C(=O)c1ccccc1,i,1.6,-49,-17,31
Cc1cc(/C=C2\SC(=S)NC2=O)c(C)n1-c1ccc(O)cc1,·,3.7*,·,·,·
Oc1ccccc1CN1CCC(C(O)(c2ccccc2)c2ccccc2)CC1,i,-0.55,-79,9,56*
COc1ccc(Nc2nc(-c3ccccc3)nc3ccccc23)cc1S(=O)(=O)N1CCOCC1,·,-2.4,·,·,·
CCn1c(C)nc2cc(C(=O)N/N=C/c3ccc(N4CCOCC4)cc3)ccc21,i,0.84,·,22,-9
Cc1ccc(N=Cc2c(O)[nH]c3ccccc23)c([N+](=O)[O-])c1,i,0.18,·,10,-2
COc1ccc(C)cc1N=Nc1ccc(O)c2ncccc12,i,-2.2,·,20,100*
COc1nc(Nc2ccc(C(C)C)cc2)nc(OC)n1,i,·,67,17,86*
S=C(Nc1ccc(Oc2ccccc2)cc1)NC1CCCCCC1,i,0.03,·,69*,16
CC(C)C(=O)Nc1ccc(C(=O)NNC(=S)NC(=O)c2ccccc2[N+](=O)[O-])cc1,i,0.35,·,-5,-7
O=C(CC1(O)C(=O)N(C/C=C/c2ccccc2)c2ccccc21)c1ccccn1 (stereo not given),+,0.75,·,7,9
CC1=C(C(=O)OCC(C)C)C(c2cc3c(cc2Br)OCO3)NC(=O)N1C (stereo not given),i,-0.33,-8,22,35
COc1ccc(/C=C2\CCc3ccccc3C2=O)cc1CN1CCOCC1,·,-0.32,·,·,·
C/C(=N/NC(=O)CNC(=O)CCc1ccccc1)c1ccc(Cl)c(Cl)c1,·,0.27,·,·,·
Cc1ccc(S(=O)(=O)NC(=O)NCCc2ccccc2)cc1,i,0.16,·,-8,2
O=c1cc[nH]c2ccc(OC(F)(F)F)cc12,·,-0.26,·,·,·
CCn1c(SC2CCOC2=O)nnc1-c1ccc(Cl)cc1 (stereo not given),i,-0.75,·,-6,-3
CCCN(Cc1ccc(N(CC)CC)cc1)CC1CC1,i,-0.37,27,-5,76*
Cc1sc2ncnc(Sc3nnc4sc5ccccc5n34)c2c1C,i,1.1,-25,0,15
CCOCCCNC(=S)N1CCC(NC(=O)C23CC4CC(CC(C4)C2)C3)CC1,i,-0.46,·,-11,63*
COc1ccc(-c2ccc(-c3nc4c(c(=O)[nH]c(=O)n4Cc4ccccc4)n3C)o2)c([N+](=O)[O-])c1,i,-0.97,-7,31,72*
